Source: PubChem BioAssay
In the library only some 4.4% were active in any assay of this set; here they are far more common.
SKKanGAS inh – S. pyogenes SKKanGAS growth inhibitors in kanamycin, primary screen, streptokinase expression inhibitor project, SKKanGAS strain, BacTiter-Glo luminescence. 6 h. inhibition, % at 7.5 µM. 300,000 tested, 1.3% active. AID 1662, 2009;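 active = mean replicate score, as percent of positive control median, at least 50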;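 note: strain carries kanamycin resistance gene driven by streptokinase promoter and grows in 40 µg/ml kanamycin; loss of luminescence reflects streptokinase promoter inhibition or plain growth inhibition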
tim23-1 inh – growth inhibitors of tim23-1 mutant yeast, primary screen, luminescence, uHTS; S. cerevisiae tim23-1 growth, BacTiter-Glo luminescence, 24 h; inhibition, % at 20 µM; 330,000 tested, 1.3% active; AID 463212, 2010;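 active = growth inhibition of the mutant yeast at or above 50%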;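 note: temperature-sensitive mutant grown at 25 °C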
PfHsp90 yeast 2 – growth inhibition of PfHsp90-expressing yeast, primary screen, antimalarial PfHsp90 inhibitor project, S. cerevisiae, BacTiter-Glo luminescence, single point, set 2. BacTiter-Glo ATP, 48 h; yeast lacking PDR1 and PDR3 efflux regulators. inhibition, % at 9.4 µM. 310,000 tested, 0.32% active. AID 504621, 2011;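 active = every replicate shows inhibition above about 80%, whatever the replicate mean, limit read from the data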
TIM10 inh – growth inhibitors of isogenic TIM10 control yeast, primary screen, counter-screen for tim10-1 yeast inhibitor project, luminescence, uHTS. S. cerevisiae TIM10 strain growth, BacTiter-Glo luminescence, 24 h. inhibition, % at 10 µM. 330,000 tested, 1.4% active;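 active = inhibition of 40% or more at the single tested concentration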;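 note: wild-type TIM10 isogenic control strain grown at permissive 25 °C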
tim10-1 inh – growth inhibitors of tim10-1 mutant yeast, primary screen, luminescence, uHTS; AID 463190, 2010; S. cerevisiae tim10-1 ts strain growth, BacTiter-Glo, 24 h; inhibition, % at 20 µM; 330,000 tested, 2.2% active;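 active = inhibition of at least 40%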;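 note: mutant grown at 25 °C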
tim10-1 conf – growth inhibitors of tim10-1 mutant yeast, confirmation, single concentration, luminescence, S. cerevisiae; shares compounds with tim10-1 inh; S. cerevisiae tim10-1 ts strain growth, BacTiter-Glo, 24 h; inhibition, % at 20 µM; 7,400 tested, 56% active; AID 463213, 2010;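 active = inhibition of yeast growth at or above a set limit in either of two repeat tests at 20 µM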;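 note: tim10-1 mutant grown at permissive 25 °C to find synthetic lethal compounds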
Hits are given with their value; n = inactive; x = not tested or not shown.

SMILES	SKKanGAS inh	tim23-1 inh	PfHsp90 yeast 2	TIM10 inh	tim10-1 inh	tim10-1 conf
NC(=O)CSc1nnc(-c2ccccn2)n1Cc1ccco1	n	n	n	n	n	x
O=C(c1ccco1)N1CCN=C1SCc1ccccc1F	n	n	n	n	44.2	n
O=C(Nc1ccc(Cl)cc1)C1CCCN(c2ncnc3c2nc2n3CCCCC2)C1 (stereo not drawn)	n	n	n	n	52.7	n
CCCCCCNC1=NCCS1	n	n	n	n	n	x
Cc1cc(C(=O)NCC(c2ccco2)N(C)C)ccc1[N+](=O)[O-] (stereo not drawn)	n	n	n	n	n	x
Cc1cc(C)cc(N2C(=O)CC(Sc3nnnn3-c3ccccc3)C2=O)c1 (stereo not drawn)	n	n	n	n	51	51
COc1ccc(/C=C/C(=O)c2nc3ccccc3n2CC(=O)c2ccc(OC)cc2)cc1	n	n	n	n	41	37
O=C(c1ccc(Sc2cccc(Cl)c2)c([N+](=O)[O-])c1)N1CCN(c2ccccn2)CC1	n	n	x	n	41.0	n
CCOC(=O)c1c(-c2ccc(-c3ccccc3)cc2)csc1NC(=O)CNCCN(C)C	112	n	n	n	43	n
Cc1ccccc1NC(=O)CSc1nnc(-c2ccccc2)n1-c1ccccc1	n	n	n	n	n	x
CC(C)c1cc2c(c(O)c1O)[C@@]13CCCC(C)(C)C1CC2OC3=O (stereo partly drawn)	n	n	n	n	43	35
O=C(CCNC(=O)c1ccccc1Cl)NCC1COc2ccccc2O1 (stereo not drawn)	x	n	x	n	n	x
OC1CCN(c2c3c(nc4cc(-c5ccc(F)cc5)nn24)CCC3)CC1	n	n	n	n	45	n
O=C(ON=C1CCN(S(=O)(=O)c2ccccc2)CC1)c1ccccc1	n	n	x	n	57.8	55.7
Cc1c2c(nc3ccccc13)CCC(C(C)(C)C)C2 (stereo not drawn)	n	n	n	n	42	n
CCN1C(=O)[C@H]2[C@@H](c3ccc(-c4ccc(F)cc4)c(OC)c3)N[C@@](Cc3ccccc3)(C(=O)OC)[C@H]2C1=O	x	n	x	n	n	x
COc1ccc(-c2cc(-c3n[nH]c(=S)n3-c3ccccc3Cl)[nH]n2)cc1	n	n	n	n	n	x
Cc1ccc(S(=O)(=O)N2CCC[C@H]2C(=O)OC(C)C(=O)Nc2ncc(Cl)cc2Cl)cc1 (stereo partly drawn)	n	n	n	n	41	n
O=C1c2ccccc2C(=O)N1CCc1nc2ccccc2c(=O)n1-c1ccccn1	n	n	n	n	48.7	n
Cc1cccc(C)c1NC(=O)CNC(=O)c1ccc2ccccc2n1	x	n	n	n	n	x
COc1cc(/C=C/C(=O)O)cc(S(=O)(=O)Nc2ccc(S(=O)(=O)N3CCCCC3)cc2)c1OC	x	n	n	n	n	x
CS(=O)(=O)c1ccc2nc(NC(=O)C3=NN(c4ccccc4)C(=O)CC3)sc2c1	n	n	n	n	n	x
Cc1cnc(NC(=O)c2c(O)c3cccc4c3n(c2=O)CCC4)s1	n	x	x	x	x	x
COc1ccc(C(=O)/C=C/c2ccc(N(C)C)cc2)c(OC)c1	n	n	n	n	n	x
COc1ccccc1C(=O)NC(=S)Nc1ccccc1N1CCCC1	n	n	x	n	n	x
SMILES	SKKanGAS inh	tim23-1 inh	PfHsp90 yeast 2	TIM10 inh	tim10-1 inh	tim10-1 conf
CCOC(=O)c1c(C)[nH]c(C)c1C(=O)COC(=O)c1cc2ccccc2cc1O	n	n	n	n	47.3	n
Cc1ccc(NCc2nnc(SCC(=O)c3ccccc3)o2)c(C)c1	n	n	x	n	42	n
CC(=O)OC[C@H]1O[C@@H](Oc2cc3ccc(=O)oc3cc2OC(C)=O)[C@H](OC(C)=O)[C@@H](OC(C)=O)[C@@H]1OC(C)=O	x	x	n	x	x	x
Cc1ccnc(-n2c(CCN3C(=O)c4ccccc4C3=O)nc3ccccc3c2=O)c1	n	n	n	n	n	x
CCCn1c(SCC(N)=O)nc2c(c1=O)C1(CCCC1)Cc1ccccc1-2	n	n	n	n	n	x
COc1ccc(-n2nc(C(=O)NCC(=O)NC3CCCCC3)c3ccccc3c2=O)cc1	n	n	n	n	n	x
O=C(O)c1ccc2c(c1)C(=O)N(CCc1c[nH]c3ccccc13)C2=O	n	n	n	n	98	n
Nc1ccc2c(c1)C(=NO)c1cc([N+](=O)[O-])ccc1-2	x	x	n	x	x	x
COc1ccc(C2(C(=O)N3CCC(n4nc(-c5ccccc5)oc4=O)CC3)CC2)cc1	n	n	n	n	41	n
CCOc1ccc(CCNC(=O)c2cccc(-n3cnnn3)c2)cc1OCC	x	n	n	n	n	x
C/C(CC(=O)Nc1cccc(Cl)c1Cl)=N\NC(=O)c1ccccc1N	n	n	n	n	40.6	n
Cn1c(/C=N/Nc2nc3ccccc3[nH]2)nc2ccccc21	n	n	n	n	41	n
NS(=O)(=O)c1ccc(N2CCOCC2)c(C(=O)NCCCSc2ccccc2)c1	x	n	n	n	n	x
CCCc1nc2ccccc2n1CCOc1ccccc1	n	n	n	n	n	x
COc1ccc(C(c2c(C)[nH]n(-c3ccccc3)c2=O)c2c(C)[nH]n(-c3ccccc3)c2=O)cc1OC	n	n	n	n	n	x
CN(C(=O)CSc1nnc(-c2cccnc2)o1)C1CCCCC1	x	n	n	n	n	x
Cc1ccn2c(NCc3ccccc3)c(-c3cccs3)nc2c1	n	n	n	n	46	n
COc1ccc(C)cc1NC(=O)C1CCN(C(=O)c2ccc(C(C)(C)C)cc2)CC1	n	n	n	n	n	x
CC(C)CN(C(=O)CCC(=O)OCc1ccc(Cl)cc1Cl)c1c(N)n(CC(C)C)c(=O)[nH]c1=O	n	n	x	n	n	x
COc1ccc(C2(O)CC3CCC(C2)N3c2cc(C)nc(-c3ccccc3)n2)cc1 (stereo not drawn)	n	n	n	n	42	32
N/C(=N\OC(=O)/C=C/c1ccccc1Cl)c1cccnc1	n	n	x	n	n	x
Cc1sc(N2CCN(S(=O)(=O)c3ccc4c(c3)NC(=O)CO4)CC2)nc1-c1ccccc1	n	n	n	n	47.1	n
COc1ccc(CCNC(=S)NC(=O)c2cccc([N+](=O)[O-])c2)cc1OC	n	n	n	n	41.2	n
COCCn1c(C)cc(C(=O)COC(=O)/C=C/c2ccc(OC)cc2OC)c1C	x	n	x	n	n	x
COCCN(C(=O)COC(=O)c1cnc(C)cn1)c1c(N)n(Cc2ccccc2)c(=O)[nH]c1=O	n	n	n	n	n	x
O=C(COC(=O)c1ccc[n+]([O-])c1)Nc1ccc(Cl)cc1[N+](=O)[O-]	x	n	n	n	n	x
CCCNC(=O)c1sc2c(c1C(=O)Nc1ccccn1)CCCC2	n	n	n	n	47	n
